Test results published in PubChem BioAssay AID1159580 (chemical genetic matrix, 2015).
Several values for one entry are separate records, joined by “and”; a condition that tells them apart may be missing. Equal values may be shown once. Screen size: about 5,500 compounds; about 2,000 (36%) were called active. Not shown: some 18% with an inconclusive outcome. No stated cut-off is given here; in the data, active means normalized growth mostly below about 0.91 (no sharp cut-off); inconclusive means no clear call, values can overlap the other calls; inactive means mostly above about 0.92. This is one part of the list.

Assay: chemical genetic growth profiling, strain panel (AID 1159580);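 further: tested at 20 µM; growth read once vehicle control cultures reached saturation at 30 °C; 1 = growth at the plate median or of vehicle wells; lower values mean less growth of the strain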
Conditions: S. cerevisiae deletion strains, growth OD

Measured: normalized growth

C=CC(C1=CC(=O)C(OC)=CC1=O)c1ccc(OC)cc1 (stereo unspecified)
inactive: locus YAL013W, strain DEP1, hits give low values 0.956 | locus YBR021W, strain FUR4, hits give low values 0.957 | locus YBR171W, strain sec66, hits give low values 0.983 | locus YBR229C, strain ROT2, hits give low values 0.968 | locus YCL029C, strain bik1, hits give low values 0.917 | locus YCL061C, strain MRC1, hits give low values 0.981 | locus YCR088W, strain abp1, hits give low values 0.983 | locus YDL005C, strain med2, hits give low values 1.01 | locus YDL035C, strain GPR1, hits give low values 0.896 | locus YDL040C, strain nat1, hits give low values 0.975 | locus YDL074C, strain BRE1, hits give low values 0.827 | locus YDL101C, strain DUN1, hits give low values 0.939 | locus YDL134C, strain PPH21, hits give low values 0.961 | locus YDL185W, strain tfp1, hits give low values 0.976 | locus YDR001C, strain nth1, hits give low values 0.982 | locus YDR150W, strain NUM1, hits give low values 0.985 | locus YDR297W, strain sur2, hits give low values 0.934 | locus YDR334W, strain swr1, hits give low values 0.918 | locus YDR335W, strain msn5, hits give low values 0.94 | locus YEL037C, strain rad23, hits give low values 0.946 | locus YEL061C, strain CIN8, hits give low values 0.982 | locus YER110C, hits give low values 0.905 | locus YER111C, strain swi4, hits give low values 0.984 | locus YER155C, strain BEM2, hits give low values 0.973 | locus YGL078C, strain dbp3, hits give low values 0.978 | locus YGL167C, strain pmr1, hits give low values 0.978 | locus YGL227W, strain vid30, hits give low values 0.993 | locus YGL248W, strain PDE1, hits give low values 0.948 | locus YGR078C, strain PAC10, hits give low values 0.875 | locus YGR229C, strain SMI1, hits give low values 0.812 | locus YGR252W, strain gcn5, hits give low values 0.77 | locus YHR027C, strain rpn1, hits give low values 0.948 | locus YHR030C, strain SLT2, hits give low values 0.957 and 1 | locus YHR079C, strain IRE1, hits give low values 1.03 | locus YHR094C, strain hxt1, hits give low values 0.947 | locus YHR129C, strain ARP1, hits give low values 0.939 | locus YIL066C, strain RNR3, hits give low values 0.879 | locus YIL073C, strain SPO22, hits give low values 0.929 | locus YIL125W, strain kgd1, hits give low values 0.952 | locus YJL092W, strain hpr5, hits give low values 0.948 | locus YJL095W, strain BCK1, hits give low values 0.894 and 1.04 | locus YJL115W, strain asf1, hits give low values 0.973 | locus YJL134W, strain LCB3, hits give low values 0.967 | locus YJL154C, strain vps35, hits give low values 0.96 | locus YJL168C, strain set2, hits give low values 0.947 | locus YJL187C, strain SWE1 (second series), hits give low values 0.933
active: locus YAL021C, strain ccr4, hits give low values 0.873 | locus YAL026C, strain drs2, hits give low values 0.765 | locus YAL030W, strain snc1, hits give low values 0.893 | locus YBL061C, strain skt5, hits give low values 0.872 | locus YBR009C, strain hhf1, hits give low values 0.661 | locus YBR023C, strain chs3, hits give low values 0.853 | locus YBR231C, strain swc5, hits give low values 0.854 | locus YBR279W, strain paf1, hits give low values 0.883 | locus YCL011C, strain gbp2, hits give low values 0.857 | locus YCL016C, strain dcc1, hits give low values 0.81 | locus YCL069W, strain vba3, hits give low values 0.911 | locus YDL192W, strain arf1, hits give low values 0.871 | locus YDR069C, strain doa4, hits give low values 0.889 | locus YDR101C, strain arx1, hits give low values 0.906 | locus YDR137W, strain rgp1, hits give low values 0.596 | locus YDR159W, strain sac3, hits give low values 0.813 | locus YDR162C, strain NBP2, hits give low values 0.801 | locus YDR195W, strain ref2 1.16 [resistant] | locus YDR318W, strain mcm21, hits give low values 0.843 | locus YDR388W, hits give low values 0.601 | locus YDR392W, strain spt3, hits give low values 0.23 | locus YDR502C, strain sam2, hits give low values 0.893 | locus YEL003W, strain gim4, hits give low values 0.803 | locus YEL061C, strain CIN8 (second series), hits give low values 0.876 | locus YER015W, strain faa2, hits give low values 0.906 | locus YER016W, strain bim1, hits give low values 0.912 | locus YER155C, strain BEM2 (second series), hits give low values 0.476 | locus YER167W, strain BCK2, hits give low values 0.829 | locus YFR010W, strain ubp6, hits give low values 0.887 | locus YGL086W, strain mad1, hits give low values 0.87 | locus YGL173C, strain kem1, hits give low values 0.853 | locus YGL240W, strain doc1, hits give low values 0.743 | locus YGL253W, strain hxk2, hits give low values 0.813 | locus YGR135W, strain pre9, hits give low values 0.856 | locus YHR013C, strain ard1, hits give low values 0.6 | locus YHR079C, strain IRE1 (second series), hits give low values 0.893 | locus YHR142W, strain chs7, hits give low values 0.637 | locus YHR200W, strain rpn10, hits give low values 0.907 | locus YIR030C, strain dcg1, hits give low values 0.882 | locus YJL095W, strain BCK1 (second series), hits give low values 0.809 | locus YJL129C, strain trk1, hits give low values 0.868 | locus YJL164C, strain tpk1, hits give low values 0.759 | locus YJL166W, strain qcr8, hits give low values 0.588 | locus YJL187C, strain SWE1, hits give low values 0.841 | locus YJR043C, strain POL32, hits give low values 0.832
